Source: PubChem BioAssay AID1159580 (chemical genetic matrix, 2015)
Where “and” joins values, the source holds several entries; their conditions need not be identical. Identical values can stand only once. Hit rate of the full screen: of about 5,500 compounds, about 2,000 (36%) were called active. Another 18% or so got no clear call; they are omitted. Cut-off read from the data, not from the text of the source: active = normalized growth mostly below about 0.91 (no sharp cut-off); inconclusive = no clear call, values can overlap the other calls; inactive = mostly above about 0.92. Some of the results follow.

Assay: chemical genetic growth profiling, strain panel (AID 1159580);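 note: tested at 20 µM; growth read once vehicle control cultures reached saturation at 30 °C; 1 = growth at the plate median or of vehicle wells; lower values mean less growth of the strain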
Details: S. cerevisiae deletion strains, growth OD

Measured: normalized growth

CC(=O)O[C@H]1CC[C@@]2(C)C(=CCC3C2CC[C@@]2(C)C3CC[C@@H]2C(C)CCCC(C)C)C1 (stereo partly drawn)
inactive: locus YAL021C, strain ccr4, active compounds read low 1 | locus YAL026C, strain drs2, active compounds read low 1 | locus YAL030W, strain snc1, active compounds read low 0.985 | locus YBL061C, strain skt5, active compounds read low 0.994 | locus YBR009C, strain hhf1, active compounds read low 0.994 | locus YBR021W, strain FUR4, active compounds read low 0.996 | locus YBR023C, strain chs3, active compounds read low 0.998 | locus YBR171W, strain sec66, active compounds read low 0.976 | locus YBR229C, strain ROT2, active compounds read low 1.01 | locus YBR231C, strain swc5, active compounds read low 0.988 | locus YBR279W, strain paf1, active compounds read low 0.997 | locus YCL011C, strain gbp2, active compounds read low 0.992 | locus YCL016C, strain dcc1, active compounds read low 1.01 | locus YCL029C, strain bik1, active compounds read low 1.02 | locus YCL061C, strain MRC1, active compounds read low 0.988 | locus YCL069W, strain vba3, active compounds read low 0.998 | locus YCR088W, strain abp1, active compounds read low 0.988 | locus YDL005C, strain med2, active compounds read low 0.981 | locus YDL035C, strain GPR1, active compounds read low 1.03 | locus YDL040C, strain nat1, active compounds read low 0.975 | locus YDL074C, strain BRE1, active compounds read low 1.04 | locus YDL101C, strain DUN1, active compounds read low 1.01 | locus YDL134C, strain PPH21, active compounds read low 1.02 | locus YDL185W, strain tfp1, active compounds read low 1.03 | locus YDL192W, strain arf1, active compounds read low 1.05 | locus YDR001C, strain nth1, active compounds read low 0.993 | locus YDR069C, strain doa4, active compounds read low 0.987 | locus YDR101C, strain arx1, active compounds read low 1.02 | locus YDR137W, strain rgp1, active compounds read low 1.01 | locus YDR159W, strain sac3, active compounds read low 0.993 | locus YDR162C, strain NBP2, active compounds read low 1.02 | locus YDR195W, strain ref2 0.943 | locus YDR297W, strain sur2, active compounds read low 0.99 | locus YDR318W, strain mcm21, active compounds read low 1.03 | locus YDR334W, strain swr1, active compounds read low 0.988 | locus YDR335W, strain msn5, active compounds read low 1 | locus YDR388W, active compounds read low 1.03 | locus YDR392W, strain spt3, active compounds read low 0.958 | locus YDR502C, strain sam2, active compounds read low 1.02 | locus YEL003W, strain gim4, active compounds read low 0.988 | locus YEL037C, strain rad23, active compounds read low 0.996 | locus YEL061C, strain CIN8 (second series), active compounds read low 0.992 | locus YEL061C, strain CIN8, active compounds read low 1.01 | locus YER015W, strain faa2, active compounds read low 0.995 | locus YER016W, strain bim1, active compounds read low 0.994 | locus YER110C, active compounds read low 1.03 | locus YER111C, strain swi4, active compounds read low 0.979 | locus YER155C, strain BEM2 (second series), active compounds read low 0.97 | locus YER155C, strain BEM2, active compounds read low 0.992 | locus YER167W, strain BCK2, active compounds read low 1.02 | locus YFR010W, strain ubp6, active compounds read low 0.986 | locus YGL078C, strain dbp3, active compounds read low 1.02 | locus YGL086W, strain mad1, active compounds read low 1.01 | locus YGL167C, strain pmr1, active compounds read low 0.989 | locus YGL173C, strain kem1, active compounds read low 0.99 | locus YGL227W, strain vid30, active compounds read low 0.978 | locus YGL240W, strain doc1, active compounds read low 0.969 | locus YGL248W, strain PDE1, active compounds read low 1.02 | locus YGL253W, strain hxk2, active compounds read low 0.995 | locus YGR078C, strain PAC10, active compounds read low 1.03 | locus YGR135W, strain pre9, active compounds read low 1.02 | locus YGR252W, strain gcn5, active compounds read low 1.03 | locus YHR013C, strain ard1, active compounds read low 0.997 | locus YHR027C, strain rpn1, active compounds read low 0.997 | locus YHR030C, strain SLT2, active compounds read low 1.01 and 0.967 | locus YHR079C, strain IRE1 (second series), active compounds read low 1.02 | locus YHR079C, strain IRE1, active compounds read low 0.974 | locus YHR094C, strain hxt1, active compounds read low 1.01 | locus YHR129C, strain ARP1, active compounds read low 1.02 | locus YHR142W, strain chs7, active compounds read low 1.01 | locus YHR200W, strain rpn10, active compounds read low 1.03 | locus YIL066C, strain RNR3, active compounds read low 1.04 | locus YIL073C, strain SPO22, active compounds read low 1.1 | locus YIL125W, strain kgd1, active compounds read low 1.01 | locus YIR030C, strain dcg1, active compounds read low 1.02 | locus YJL092W, strain hpr5, active compounds read low 0.998 | locus YJL095W, strain BCK1 (second series), active compounds read low 1.01 | locus YJL095W, strain BCK1, active compounds read low 1.03 and 0.973 | locus YJL115W, strain asf1, active compounds read low 1 | locus YJL129C, strain trk1, active compounds read low 0.998 | locus YJL134W, strain LCB3, active compounds read low 1.01 | locus YJL154C, strain vps35, active compounds read low 1 | locus YJL164C, strain tpk1, active compounds read low 1.01 | locus YJL166W, strain qcr8, active compounds read low 0.993 | locus YJL168C, strain set2, active compounds read low 1.02 | locus YJL187C, strain SWE1 (second series), active compounds read low 1.02 | locus YJL187C, strain SWE1, active compounds read low 0.997 | locus YJR043C, strain POL32, active compounds read low 1.03
